Records with an inconclusive call do not appear. Active and inactive are the calls of the source. The call rests on the fitted dose curve; in most records, active means well fitted cell-killing curve with a large enough effect; inconclusive means small, poorly fitted or top-dose-only effect; inactive means no such curve, though single readings can be large or run the other way.
Experiment: qHTS of pediatric cancer cell lines to identify multiple opportunities for drug repurposing: Confirmatory screen for DAOY cells (AID 1347114); further: nearly all actives have a fitted effect of over 65% in size
Conditions: DAOY medulloblastoma cells viability, cytotoxicity qHTS; series mostly up to 45.9 µM; activity change, negative = cytotoxic: at the top concentration
Source text: Drug repurposing or repositioning has been offered as a strategy for drug development in oncology programs. This approach has special potential for childhood cancers and other rare or orphan diseases, where the expected return on new drug development has been a disincentive to pharmaceuticals.
In this project we exploit the poly-pharmacology of drugs to discover new indications via phenotypic screening of a panel of 19 well-characterized cell lines derived from solid tumors seen in children and adolescents. The goal is to identify approved drugs with previously unrecognized anticancer properties that has the potential to reveal new mechanisms and biological processes involved in carcinogenesis or drug resistance. We employed a titration-based paradigm (quantitative high-throughput screening or qHTS), where all compounds were tested at multiple concentrations for their effect on cell viability. Concentration-response curves (CRCs) were derived directly from the primary screen, and both potency and efficacy values were used to identify compounds with robust bioactivity profiles. We screened the NIH Chemical Genomics Center (NCGC) Pharmaceutical Collection (NPC) and Mechanism Interrogation Plate (MIPE) small molecule collections of approved and investigational compounds against these cell lines; and measured metabolically active cells after 48 hours of compound treatment as a proxy for cell viability.
Assay Submitter: Nathalia J. Martinez, National Center for Advancing Translational Sciences, National Institutes of Health, Rockville, MD, USA; email: natalia.martinez@nih.gov
[1] Shen, M et al. Quantitative high-throughput phenotypic screening of pediatric cancer cell lines identifies multiple opportunities for drug repurposing. Oncotarget 2017 Dec 19;9(4):4758-4772. PMID 29435139.
The cells were obtained from University of North Carolina (UNC), Pediatric Preclinical Testing Program (PPT), and Coriell Institute (CI).
qHTS cell viability assay:
Cells were assayed in growth media at a density of 500-1,000 cells/well. Five microliters of cells were dispensed into 1,536-well, white, solid-bottom, TC-treated plates (Greiner Bio One) using a multidrop dispenser and incubated at 37 degrees C, 5% CO2, under a humidified atmosphere for 5 hours. Twenty-three nanoliters of compounds and controls (neutral control DMSO or positive control bortezomib at final concentration of 2.3 µM) were subsequently transferred by Kalypsys pintool. For primary screens, the MIPE collection was tested at 11-point dilutions (final concentrations range from 0.78 nM to 46 µM) and the NPC collection at 8-point dilutions (final concentrations range from 0.59 nM to 46 µM). Compounds tested in follow-up screens were assayed at 11-point dilutions. Cells were incubated for 48 hours, followed by addition of 3 uL of CellTiter-Glo (Promega). After a 15 min incubation at room temperature, samples were analyzed for luminescence intensity using a ViewLux High-throughput CCD imager equipped with clear filters.
On the % scale 0 is the no-effect control and ±100 the full control effect; potency means the concentration at half of the fitted maximal effect.

SMILES	Potency	activity change, negative = cytotoxic
CN1CCN(CCCN2c3ccccc3Sc3ccc(C(F)(F)F)cc32)CC1	18.5 µM (active)	–
NC(=O)c1ccc(I)c([N+](=O)[O-])c1	61.8 µM (active)	–
CNCc1ccc(-c2[nH]c3cc(F)cc4c3c2CCNC4=O)cc1	–	-3.31% (inactive)
CN(C)c1ccc(C2Nc3ccc4ccccc4c3C3=C2C(=O)CC(C)(C)C3)cc1Br (centres undefined)	–	-19.1% (inactive)
O=NN(CCCl)C(=O)NCCCl	–	6.91% (inactive)
Cc1cn[nH]c1	–	9.51% (inactive)
CCN(CC)CCCC(C)Nc1ccnc2cc(Cl)ccc12 (centres undefined)	–	3.27% (inactive)
C[C@]1(c2nc3c(C(N)=O)cccc3[nH]2)CCCN1	–	13.5% (inactive)
NC(N)=NC(=O)c1nc(Cl)c(N)nc1N	–	-12.9% (inactive)
NCCCC(N)(C(=O)O)C(F)F (centres undefined)	–	-2.38% (inactive)
CC(C=CC1=C(C)CCCC1(C)C)=CC=CC(C)=CC(=O)O	–	14.6% (inactive)
Nc1nc2c(ncn2COCCO)c(=O)[nH]1	–	10.2% (inactive)
O=C(NOC[C@H](O)CO)c1ccc(F)c(F)c1Nc1ccc(I)cc1F	–	-2.92% (inactive)
COc1ccc(-c2oc3cc(OC)ccc3c2C(=O)c2ccc(C#N)cc2)cc1	–	-15.3% (inactive)
CCOc1ccn(-c2ccc(F)cc2)c(=O)c1C(=O)Nc1ccc(Oc2ccnc(N)c2Cl)c(F)c1	–	-6.02% (inactive)
CCC(C)(C)C(=O)O[C@H]1C[C@@H](C)C=C2C=C[C@H](C)[C@H](CC[C@@H]3C[C@@H](O)CC(=O)O3)[C@H]21	5.85 µM (active)	–
OC(CN1CCC(Cc2ccc(F)cc2)CC1)c1ccc(Cl)cc1 (centres undefined)	–	-22% (inactive)
Nc1nc2[nH]cc(CCc3ccc(C(=O)N[C@@H](CCC(=O)O)C(=O)O)cc3)c2c(=O)[nH]1	–	2.2% (inactive)
COc1ccc(-c2ccc3c(N4CCOCC4)nc(N4C[C@@H](C)O[C@@H](C)C4)nc3n2)cc1CO	9.27 µM (active)	–
COCC(=O)NCC=Cc1ccc2ncnc(Nc3ccc(Oc4ccc(C)nc4)c(C)c3)c2c1	16.5 µM (active)	–
Cc1oncc1C(=O)Nc1ccc(C(F)(F)F)cc1	–	-20.9% (inactive)
CS(=O)(=O)c1ccc(C(=O)Nc2ccc(Cl)c(-c3ccccn3)c2)c(Cl)c1	–	-19.2% (inactive)
COc1cc2nccc(Oc3ccc(NC(=O)NC4CC4)c(Cl)c3)c2cc1C(N)=O	–	-26.4% (inactive)
CO[C@@H]1[C@H](N(C)C(=O)c2ccccc2)C[C@H]2O[C@]1(C)n1c3ccccc3c3c4c(c5c6ccccc6n2c5c31)C(=O)NC4	–	-8.69% (inactive)
